Results from PubChem BioAssay AID1863 (Southern Research Specialized Biocontainment Screening …, 2009).
Screen size: about 300,000 compounds; about 480 (0.16%) were called active.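 The calls were made as follows: active = inhibition over 29.93%, a cutoff 3 SD above the screen mean, later confirmed by dose response; inconclusive = inhibition over 29.93% but no dose response follow-up; inactive = inhibition at most 29.93% or unconfirmed.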 Only a sample is shown. Entries with a potency or affinity are not part of this list.

Assay: inhibitors of PhoP regulon expression, primary screen, Salmonella Typhimurium, GFP reporter (AID 1863);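 also: 0% = low Mg2+ inducing control and 100% = high Mg2+ repressing control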
Details: S. Typhimurium PhoP-regulated promoter GFP reporter, 4 h; at 50 µM; hits give high values

inhibition, inactive:
COCCn1c(SCC(=O)N2CCCCC2)nc2c([nH]c3ccccc32)c1=O -1.34%, O=C(N/N=C/c1ccccc1O)c1ccncc1 -5.2%, O=C(N/N=C/c1ccc(O)c([N+](=O)[O-])c1)c1ccncc1 -0.43%, Cc1ccc(C(=O)N/N=C\c2cc3c(cc2Br)OCO3)cn1 1.38%, O=C(N/N=C/c1cc(Br)c(O)c(Br)c1O)c1cccnc1 -3.91%, O=C(N/N=C/c1cc(Br)c(O)c(Br)c1)c1cccnc1 -1.14%, O=C(N/N=C/c1cc(Br)ccc1O)c1ccncc1 3.11%, COc1ccc(C(=O)N/N=C/c2cc(Br)ccc2O)cc1OC -7.66%, O=C(N/N=C/c1ccc(Cl)cc1Cl)c1ccncc1 3.86%, Cc1nc2c3ccccc3nc(SCC(=O)N3CC(C)CC(C)C3)n2n1 (configuration not stated) 4.78%, Cc1ccc2oc(=O)c3cnn(CC(=O)N4CCCc5ccccc54)c3c2c1 -8.23%, Cc1cccc(NC(=O)CNC(=O)N2CC(=O)Nc3ccccc32)c1C -2.45%, Cc1cccc(C(=O)Nc2nnc(SCC(=O)NC3CC3)s2)c1 -3.7%, CS(=O)(=O)N1CCc2ccc(NC(=O)C3CCCO3)cc2C1 (configuration not stated) 4.89%, Cc1ccc(S(=O)(=O)/N=C(/c2ccc(F)cc2)N2CCOCC2)cc1 -3.33%, CCOC(=O)C1CCN(c2ncnc3nc[nH]c23)CC1 0.02%, Cc1ccc(OCCC(=O)OCC(=O)Nc2ccccc2)cc1 1.27%, O=C(N/N=C/c1cc(Cl)ccc1O)c1ccc(Br)cc1 4.94%, O=C(N/N=C/c1coc2ccc(Cl)cc2c1=O)c1ccncc1 7.37%, O=C(N/N=C/c1coc2ccc(Cl)cc2c1=O)c1ccc(O)cc1 10.4%, O=C(N/N=C/c1cc([N+](=O)[O-])ccc1O)C1C2CCCCC21 (configuration not stated) -0.31%, O=C(N/N=C/c1cccnc1)c1cccc(Cl)c1 -1.41%, O=C(N/N=C/c1cc([N+](=O)[O-])ccc1O)C1CCCCC1 1.18%, CCOc1ccc(CN2CCC(n3nccc3NC(=O)c3ccccc3OC)CC2)cc1 -0.04%, CCCNC(=O)c1ccccc1NS(=O)(=O)c1ccc(OC)c(OC)c1 4.85%, CCc1cc(C(=O)N(CCCOC)c2c(N)n(Cc3ccccc3)c(=O)[nH]c2=O)sc1C -2.51%, CCOC(=O)C(C(=O)OCC)C(C(=O)OCC)N1CCOCC1 (configuration not stated) 3.26%
